Experimental data: the supplement of paper PMC8728848
About 410 targets per protein were measured; listed, in parts, are those with the strongest signals and a random draw of the rest.

B1: Crocus Lectin (Crocus vernus), Q9FVA1 (protein)
chain: MAKSLVLSSLLLALLLAAPLASLADNNVLLTGDVLHTDNQLSFESAAFVMQGDCNLVLYNEAGGFQSNTHGRGVGCTLRLNNFGQLEIHSANSNTPVWVSLRNGIPVRGDYAAVLGPDQHVTIYGPAIWSTPAPNRHERGATVSNIPRVRNVLFSSQVMSDNAQLATRDYSLVMRDDCNLALTKGSKTNIVWESGTSGRGQHCFMRLGHTGLIEISDDRLNTVWRSNTVGQEGDYVLILQINGQAVVYGPAVWSTASPARGGASAAL
B2: FBG1 (Homo sapiens), Q9UK22 (protein)
chain: MDGDGDPESVGQPEEASPEEQPEEASAEEERPEDQQEEEAAAAAAYLDELPEPLLLRVLAALPAAELVQACRLVCLRWKELVDGAPLWLLKCQQEGLVPEGGVEEERDHWQQFYFLSKRRRNLLRNPCGEEDLEGWCDVEHGGDGWRVEELPGDSGVEFTHDESVKKYFASSFEWCRKAQVIDLQAEGYWEELLDTTQPAIVVKDWYSGRSDAGCLYELTVKLLSEHENVLAEFSSGQVAVPQDSDGGGWMEISHTFTDYGPGVRFVRFEHGGQDSVYWKGWFGARVTNSSVWVEP

Tests used:
Experiment in all cases: glycan array binding signal (z-score within array); higher = stronger binding
Conditions in all cases: glycan notation: IUPAC condensed, linker removed
[1] = molecular target: Fuc(a1-2)Gal(b1-3)GalNAc(b1-3)Gal(a1-4)Gal(b1-4)Glc
Outline: (§1)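 From the Consortium for Functional Glycomics database, 3228 arrays were curated, keeping only those whose protein sequence was available. Binding is given as a within-array Z-score averaged across arrays sharing a protein sequence and across linkers. Negative Z-scores can be read as non-binding.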

[2] = molecular target: Fuc(a1-2)Gal(b1-4)GlcNAc(b1-3)Gal(b1-4)GlcNAc(b1-3)Gal(b1-4)GlcNAc
Outline: as §1

[3] = molecular target: Fuc(a1-2)[GalNAc(a1-3)]Gal(b1-4)[Fuc(a1-3)]GlcNAc
Outline: as §1

[4] = molecular target: Fuc(a1-3)[Gal3S(b1-4)]GlcNAc
Outline: as §1

Fuc(b1-3)GlcNAc = molecular target: Fuc(b1-3)GlcNAc
Outline: as §1

Gal(a1-3)Gal = molecular target: Gal(a1-3)Gal
Outline: as §1

Gal(b1-3)Gal = molecular target: Gal(b1-3)Gal
Outline: as §1

[5] = molecular target: Gal(b1-4)GalNAc(a1-3)[Fuc(a1-2)]Gal(b1-4)GlcNAc
Outline: as §1

Gal(b1-4)Glc = molecular target: Gal(b1-4)Glc
Outline: as §1

Gal(b1-4)Glc6S = molecular target: Gal(b1-4)Glc6S
Outline: as §1

GlcA(b1-3)Gal = molecular target: GlcA(b1-3)Gal
Outline: as §1

[6] = molecular target: GlcNAc(a1-6)Gal(b1-4)GlcNAc
Outline: as §1

[7] = molecular target: GlcNAc(b1-4)GlcNAc(b1-4)GlcNAc
Outline: as §1

[8] = molecular target: GlcNAc(b1-4)[GlcNAc(b1-6)]GalNAc
Outline: as §1

GlcNAc(b1-6)GalNAc = molecular target: GlcNAc(b1-6)GalNAc
Outline: as §1

[9] = molecular target: Man(a1-2)Man(a1-3)[Man(a1-3)[Man(a1-6)]Man(a1-6)]Man(b1-4)GlcNAc(b1-4)GlcNAc
Outline: as §1

Man(a1-3)[Man(a1-6)]Man = molecular target: Man(a1-3)[Man(a1-6)]Man
Outline: as §1

[10] = molecular target: Man(a1-3)[Man(a1-6)]Man(a1-6)[Man(a1-3)]Man(b1-4)GlcNAc(b1-4)GlcNAc
Outline: as §1

[11] = molecular target: Man(a1-3)[Man(a1-6)]Man(b1-4)GlcNAc(b1-4)GlcNAc
Outline: as §1

[12] = molecular target: Neu5Ac(a2-3)Gal(b1-3)[Neu5Ac(a2-3)Gal(b1-4)]GlcNAc
Outline: as §1

[13] = molecular target: Neu5Ac(a2-3)Gal(b1-4)[Fuc(a1-3)]GlcNAc6S
Outline: as §1

[14] = molecular target: Gal(b1-4)GlcNAc(b1-3)GalNAc
Outline: as §1

[15] = molecular target: Man(a1-2)Man(a1-3)[Man(a1-2)Man(a1-6)]Man(a1-6)[Man(a1-3)[Man(a1-6)]Man(a1-6)]Man(b1-4)GlcNAc(b1-4)GlcNAc
Outline: as §1

[16] = molecular target: Man(a1-2)Man(a1-6)[Man(a1-3)]Man(a1-6)[Man(a1-2)Man(a1-2)Man(a1-3)]Man(b1-4)GlcNAc(b1-4)GlcNAc
Outline: as §1

[17] = molecular target: Neu5Ac(a2-3)[GalNAc(b1-4)]Gal(b1-4)GlcNAc
Outline: as §1

[18] = molecular target: Neu5Gc(a2-3)Gal(b1-3)GlcNAc
Outline: as §1

Binder | glycan array binding signal (z-score) [1] | glycan array binding signal (z-score) [2] | glycan array binding signal (z-score) [3] | glycan array binding signal (z-score) [4] | glycan array binding signal (z-score) (Fuc(b1-3)GlcNAc) | glycan array binding signal (z-score) (Gal(a1-3)Gal) | glycan array binding signal (z-score) (Gal(b1-3)Gal) | glycan array binding signal (z-score) [5] | glycan array binding signal (z-score) (Gal(b1-4)Glc) | glycan array binding signal (z-score) (Gal(b1-4)Glc6S) | glycan array binding signal (z-score) (GlcA(b1-3)Gal) | glycan array binding signal (z-score) [6] | glycan array binding signal (z-score) [7] | glycan array binding signal (z-score) [8] | glycan array binding signal (z-score) (GlcNAc(b1-6)GalNAc) | glycan array binding signal (z-score) [9] | glycan array binding signal (z-score) (Man(a1-3)[Man(a1-6)]Man) | glycan array binding signal (z-score) [10] | glycan array binding signal (z-score) [11] | glycan array binding signal (z-score) [12] | glycan array binding signal (z-score) [13] | glycan array binding signal (z-score) [14] | glycan array binding signal (z-score) [15] | glycan array binding signal (z-score) [16] | glycan array binding signal (z-score) [17] | glycan array binding signal (z-score) [18]
B1 | -0.162 | -0.146 | -0.159 | -0.187 | -0.163 | -0.177 | -0.192 | -0.195 | -0.152 | -0.165 | -0.179 | -0.196 | -0.156 | -0.187 | -0.175 | 3.76 | 7.87 | 7.04 | 6.62 | -0.169 | -0.195 | – | – | – | – | –
B2 | 0.049 | – | – | – | – | -0.252 | – | – | – | – | – | – | – | – | – | – | – | – | – | – | – | 5.13 | 4.33 | 4.93 | -0.217 | -0.177
